Results: PubChem BioAssay (Tox21)
Results filed as inconclusive are left out. Calls of active or inactive are those of the source. Calls come from the whole dose curve; as a rule, active = well fitted cell-killing curve with a large enough effect in the repeat runs; inconclusive = weak or mixed curves, or effect the other way; inactive = no such curve, though single readings can be large or run the other way.

Assay: qHTS assay to identify small molecule agonists of the farnesoid-X-receptor (FXR) signaling pathway - cell viability counter screen (AID 743218); note: nearly all actives have a fitted effect of over 45% in size
Conditions: FXR-bla HEK293T viability, CellTiter-Glo luminescence, 16 h; series mostly up to 62.6 µM; viability change, negative = cytotoxic: at the top concentration
Description: U.S. Tox21 Program National Center for Advancing Translational Sciences [NCATS] NIH Chemical Genomics Center [NCGC] U.S. Environmental Protection Agency [EPA] National Institutes of Environmental Health Sciences [NIEHS] National Toxicology Program [NTP] U.S. Food and Drug Administration [FDA] Tox21 Assay Overview: The farnesoid-X-receptor (FXR), a nuclear hormone receptor, is highly expressed in liver, intestine, kidney and adrenal cortex. Natural ligands of FXR are the bile acids (Cholic acid, Chenodeoxy cholic acid etc). FXR is an important regulator of diverse metabolic pathways, including the bile acid homeostasis, lipid and glucose metabolisms. FXR regulates the expression of target genes by binding either as a monomer or as a heterodimer with the retinoid X receptor (RXR). Numerous studies have reported that FXR exerts protective function during cholestasis, diabetes, liver regeneration, and cancer. To identify compounds that activate FXR signaling, GeneBLAzer FXR-UAS-bla HEK 293T cell line (Invitrogen, Carlsbad, CA) containing a beta-lactamase reporter gene under the control of a UAS response element was used to screen the Tox21 10K compound library. The cytotoxicity of the Tox21 compound library against the FXR-bla cell line was tested in parallel by measuring the cell viability using CellTiter-Glo assay in the same wells.
Tox21 Assay Protocol Summary: FXR-bla cells were dispensed at 5000 cells/5uL/well in 1536-well black wall/clear bottom plates using a Multidrop Combi (Thermo Fisher Scientific, Waltham, MA) dispenser. After the assay plates were incubated at 37 C and 5% CO2 for 5 h, 23 nL of compounds dissolved in DMSO, positive controls or DMSO only was transferred to the assay plate by a Pintool station (Kalypsys, San Diego, CA). The assay plates were incubated at 37C for 16 h. After 1 uL of LiveBLAzerTM B/G FRET substrate was added using a Bioraptr Flying Reagent Dispenser (FRD) workstation (Beckman Coulter, Indianapolis, IN), the plates were incubated at room temperature for 2 h, and fluorescence intensity was measured by an Envision plate reader (PerkinElmer, Shelton, CT). For cell viability readout that measures cytotoxicity, 4uL/well of CellTiter-Glo reagent was added into the assay plates using a Bioraptr FRD. After 30 min incubation at room temperature, the luminescence intensity in the plates was measured using a ViewLux plate reader (PerkinElmer).
% is set by controls: 0 for no effect and ±100 for the full control effect.

Structure (SMILES) | viability change, negative = cytotoxic
Cc1cnc(NS(=O)(=O)c2ccc(N)cc2)nc1 | 9.27% (inactive)
COc1cc(C(=O)N2CCCCCCC2)cc(OC)c1OC | 0.734% (inactive)
O=C1CC2CC1C1CCCC21 (stereo not given) | -28.4% (inactive)
COC(=O)c1ccc(C)cc1C1=NC(C)(C(C)C)C(=O)N1 (stereo not given) | 2.9% (inactive)
CCOC(=O)C(=O)OCC | -0.675% (inactive)
COC(=O)c1cc(C(=O)OC)cc(S(=O)(=O)O)c1 | 14.1% (inactive)
CC(C)CCCC(C)N (stereo not given) | -6.68% (inactive)
COc1ccc2c(c1)CCCC2=O | 1.92% (inactive)
NS(=O)(=O)c1cc2c(cc1Cl)NC(C1CC3C=CC1C3)NS2(=O)=O (stereo not given) | 0.774% (inactive)
OC(CCN1CCCCC1)(c1ccccc1)C1CC2C=CC1C2 (stereo not given) | 1.96% (inactive)
COc1ccccc1OCC(O)CN1CCN(CC(=O)Nc2c(C)cccc2C)CC1 (stereo not given) | 0% (inactive)
COCCc1ccc(OCC(O)CNC(C)C)cc1 (stereo not given) | -1.51% (inactive)
CN1CCCC1 | 3.69% (inactive)
COc1c(N2C[C@@H]3CCCN[C@@H]3C2)c(F)cc2c(=O)c(C(=O)O)cn(C3CC3)c12 | 14.7% (inactive)
N=c1nc(N2CCCCC2)cc(N)n1O | 0.13% (inactive)
N[C@H](C(=O)O)c1ccc(O)cc1 | 16.9% [at 29.1 µM] (inactive)
C[C@H]1C[C@@H](O)CC(C)(C)C1 | -2.39% (inactive)
CC(=O)CC(C)(C)C1CCCCC1 | 8.06% (inactive)
CO[C@]12C[C@@H](COC(=O)c3cncc(Br)c3)CN(C)[C@@H]1Cc1cn(C)c3cccc2c13 | -3.83% (inactive)
C1CN(CCOCCN2CCOCC2)CCO1 | -9.24% (inactive)

Structure (SMILES) | viability change, negative = cytotoxic
CCCCCOC(=O)CCCCC | 11% (inactive)
NC(=O)c1ccc([N+](=O)[O-])cc1 | 21.8% (inactive)
C[N+](C)(C)CCCCCC[N+](C)(C)C | 22.1% (inactive)
CCN(CC)CCOCCOC(=O)C1(c2ccccc2)CCCC1 | -1.24% (inactive)
O=c1cc(CO)occ1O | 15.8% (inactive)
OC1CCCCC1c1ccccc1 (stereo not given) | 9.25% (inactive)
CC[N+](C)(C)c1cccc(O)c1 | -14.1% (inactive)
O=[N+]([O-])c1ccc(F)cc1F | 12% [at 81.1 µM] (inactive)
N=C(N)c1ccc2cc(OC(=O)c3ccc(N=C(N)N)cc3)ccc2c1 | -9.7% (inactive)
CCCCCCCCCCCC | 17.7% (inactive)
CCSC(=O)N(CC(C)C)CC(C)C | -2.79% (inactive)
O=C1OC(=O)C2CCCCC12 (stereo not given) | 4.3% (inactive)
CCc1nccnc1CC | -14.1% [at 29.1 µM] (inactive)
O=C(CCCN1CCC(O)(c2cccc(C(F)(F)F)c2)CC1)c1ccc(F)cc1 | -28.4% (inactive)
NCCCNCCSP(=O)(O)O | 7.81% [at 13.2 µM] (inactive)
Nc1c2c(nc3ccccc13)CCCC2O (stereo not given) | -12.9% (inactive)
O=C(O)CCCl | -11.7% [at 81.1 µM] (inactive)
CC(C)(c1ccc(O)cc1)c1ccc(O)cc1 | 25.1% (inactive)
c1ccc([C@H]2CN3CCSC3=N2)cc1 | -7.44% (inactive)
N[C@H]1CN(c2c(F)cc3c(=O)c(C(=O)O)cn(C4C[C@H]4F)c3c2Cl)CC12CC2 (stereo not given in full) | -5.74% (inactive)
